Assay results reported in PubChem BioAssay (NCI).
Compounds without any hit were thinned out: in the full panel of roughly 83,000, 20% have a hit.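 Treatment: one concentration, 48 hours, 96-well format. Scoring: percent growth, with anything below 10 considered active.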 Unmarked numbers belong to inactive results. Active and inactive are the calls of the source.

How the values were obtained:
Assay in all cases: NCI-60 one-dose screen, 48 h (100 = growth as untreated, 0 = no growth, -100 = all killed)
[1] = system: SK-MEL-2 melanoma; conditions: 10 µM unless noted
[2] = system: EKVX NSCLC; conditions: 10 µM unless noted
[3] = system: SN12C renal; conditions: 10 µM unless noted
[4] = system: UO-31 renal; conditions: 10 µM unless noted
[5] = system: TK-10 renal; conditions: 10 µM unless noted
[6] = system: ACHN renal; conditions: 10 µM unless noted
[7] = system: CAKI-1 renal; conditions: 10 µM
[8] = system: A498 renal; conditions: 10 µM unless noted
[9] = system: CCRF-CEM leukemia; conditions: 10 µM unless noted
[10] = system: MOLT-4 leukemia; conditions: 10 µM unless noted
[11] = system: SR leukemia; conditions: 10 µM unless noted
[12] = system: RPMI-8226 leukemia; conditions: 10 µM unless noted
[13] = system: OVCAR-8 ovarian; conditions: 10 µM unless noted
[14] = system: OVCAR-5 ovarian; conditions: 10 µM unless noted
[15] = system: SK-OV-3 ovarian; conditions: 10 µM unless noted
[16] = system: IGROV1 ovarian; conditions: 10 µM unless noted
[17] = system: OVCAR-3 ovarian; conditions: 10 µM unless noted
[18] = system: HS 578T breast; conditions: 10 µM unless noted
[19] = system: NCI/ADR-RES ovarian; conditions: 10 µM unless noted
[20] = system: OVCAR-4 ovarian; conditions: 10 µM unless noted

SMILES | growth [1] | growth [2] | growth [3] | growth [4] | growth [5] | growth [6] | growth [7] | growth [8] | growth [9] | growth [10] | growth [11] | growth [12] | growth [13] | growth [14] | growth [15] | growth [16] | growth [17] | growth [18] | growth [19] | growth [20]
O=C(NCCCNc1cc(-c2cn(-c3ccccc3)nc2-c2cccc(O)c2)ccn1)Nc1ccc(F)cc1 | -4.51% (active) | 33.8% | 31.1% | 6.93% (active) | 65% | 24.8% | 12.8% | -6.39% (active) | 11% | 4.57% (active) | 17.4% | -31.1% (active) | 21.2% | 37.8% | 31.5% | 19.2% | 28.4% | -21.4% (active) | 20.9% | 
O=C1[C@@H]2Cc3c([nH]c4ccccc34)[C@H](c3c(Cl)cccc3Cl)N2C(=O)CN1C1CCN(Cc2ccccc2)CC1 | 85.7% | 53.6% | 15.5% | 14% | 89.2% | 43.5% | 74.3% | 66.3% | 3.54% (active) | 12.8% | 1.57% (active) | 7.38% (active) | 47.7% | 63% |  | 24.6% | 81.4% | 28.5% | 18.5% | -0.678% (active)
COc1ccc(S(=O)(=O)n2cc(C=O)c3ccccc32)c(OC)c1 | 96.1% | 91.4% | 85.2% | 52.4% | 106% | 85.6% | 52.5% | 92.4% | 33.5% | 29.2% | 16.4% | 38.7% | 76.1% | 96.1% | 97.4% | 86.6% |  | 78.3% | 51% | 
O=C(NNc1nc2cc(F)cc(F)c2n2cccc12)c1ccncn1 | 22% | 7.66% (active) | 19.6% | 17.3% | 10% | 11.6% | 16.5% | 22.2% | 5.12% (active) | 4.2% (active) | 4.42% (active) | 9.13% (active) | 12.5% | 40.9% |  | 15.1% | 8.94% (active) | 34% | 1.44% (active) | 4.29% (active)
O=C(CN1C(=O)S/C(=C\c2ccccc2)C1=O)Nc1ccc(C(=O)/C=C/c2cc3ccccc3nc2Cl)cc1 | 83.1% | 65.3% | 91.2% | 57.7% | 84.9% | 83% | 64.1% | 86% | 77.2% | 51.4% | 42.4% | 26.2% |  | 99.5% | 82.5% | 80.4% | 85.6% | 96.1% | 88.8% | 41.9%
Oc1ccc(CSc2nnc(-c3cnccn3)n2-c2ccccc2)c2cccnc12 | 42.6% | 44% | 24.5% | 10.7% | 37.7% | 15.4% | 16.7% | 10.9% | 16.7% | 21.3% | 42.1% | 29.1% | 23.1% | 50.3% | 21.1% | 16.3% |  | 29.4% | 10.9% | 
O=C(NNc1nc2cc(F)cc(F)c2n2cccc12)c1ncccn1 | 23.2% | 11.1% | 15.7% | 16% | 26% | 9.54% (active) | 17.4% | 23.8% | 7.19% (active) | 13% | 13.2% | 12.7% | 16.7% | 40.5% |  | 14% | 16.3% | 42.8% | -1.21% (active) | 20.9%
C#C[C@]1(O)CC[C@H]2[C@@H]3CC=C4c5sc(Nc6cc(Cl)ccn6)nc5CC[C@]4(C)[C@H]3CC[C@@]21C | -4.31% (active) | -1.83% (active) | 53.6% | -51.3% (active) | 35.4% | 32.5% | -19.9% (active) | -42.4% (active) | 9.26% (active) | 4.35% (active) | 4.56% (active) | -22.9% (active) |  | 47.5% | -1.88% (active) | 40.1% |  | -3.53% (active) | 34.7% | 68.1%
Nc1ccc(-c2nnc(SCc3ccc(O)c4ncccc34)o2)cc1 | 3.45% (active) | -5.86% (active) | 6.01% (active) | -12.5% (active) | 1.68% (active) | 2.17% (active) | 4.38% (active) | -40.1% (active) | 5.03% (active) | 5.7% (active) | 18.8% | -9.68% (active) | 8.94% (active) | 25% | -15.3% (active) | 0.429% (active) | 7.75% (active) | -12.6% (active) | -9.89% (active) | 
C#Cc1ccc(NC(=O)c2ccc(/C=C/C(=O)c3nccn3C)cc2)c(F)c1 | 103% | 36% | 16.3% | 41.8% | 89.4% | 37.7% | 37.3% | 78.7% | 7.54% (active) | 16.2% | 8.09% (active) | -5.69% (active) |  | 40.7% | 65.3% | 23.9% | 12.6% | 51.4% | 10.8% | 42.3%
NC(=O)c1c(NC(=O)c2cccc(OC(F)(F)F)c2)sc2c1CCC(=O)C2 | 105% | 68.7% | 59.5% | 30.1% | 73.3% | 20.2% | 45.7% | 88.3% | 8.53% (active) | 44.4% | 30% | 6.56% (active) | 53% | 62.5% |  | 36.4% | 67.2% | 40.4% | 57.5% | 13.8%
O=C(CCCCCCN1CC(=O)N2[C@@H](c3ccccc3)c3[nH]c4ccccc4c3C[C@H]2C1=O)NO | 68.4% | 84.3% | 78.4% | 57.1% | 69.4% | 87.3% | 65.5% | 87.1% | 24.5% | 20.9% | 37.2% | 26.7% |  | 58% | 70.1% | 60.6% | 55.5% | 68.8% | 77.9% | 65.6%
O=C1Nc2ccc(Br)cc2/C1=N\c1nnc(-c2ccc(Cl)cc2)o1 | 87.6% | 72.5% | 85.7% | 62.3% | 187% | 74.9% | 59% | 69.4% | 35.7% | 36.6% | 10.9% | 62.5% | 82.6% | 98.7% | 73.3% | 55.3% |  | 83.1% | 36.9% | 
O=C(NNc1nc2cc(F)c(F)cc2n2cccc12)c1ccncn1 | 29.8% | 12.2% | 26.2% | 20.7% | 27.1% | 14.1% | 17.2% | 46.5% | 7.72% (active) | 8.93% (active) | 14.6% | 16.9% | 17.5% | 39% |  | 15.7% |  | 48.2% | 5.95% (active) | 3.66% (active)
COc1ccc(C(=O)n2cc(C=O)c3ccccc32)cc1 | 104% | 97.6% | 94.7% | 70.9% | 123% | 92.4% | 85% | 122% | 103% | 101% | 65.5% | 98.2% |  | 102% | 133% | 93.4% |  | 101% | 94.7% | 111%
Nc1c(C(=O)c2ccccc2)sc2nc(-c3cnccn3)cc(-c3cccs3)c12 | 111% | 95.6% | 95.2% | 88.4% | 106% | 98.3% | 89.9% | 106% | 100% | 105% | 105% | 108% |  | 103% | 103% | 97.4% |  | 98.8% | 107% | 106%
